According to PubChem BioAssay (NCI):
Compounds without any hit were thinned out: in the full panel of roughly 83,000, 20% have a hit.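 Interpretation: 100, growth as untreated; towards 0, rising growth inhibition; 0, no net growth; 0 to -100, cell death. Compounds scoring below 10 were considered active.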 Activity calls are given as the source filed them.

Tests used:
Assay in all cases: NCI-60 one-dose screen, 48 h (100 = growth as untreated, 0 = no growth, -100 = all killed)
Conditions in all cases: 10 µM unless noted
SK-MEL-2 melanoma = system: SK-MEL-2 melanoma
SN12C renal = system: SN12C renal
UO-31 renal = system: UO-31 renal
ACHN renal = system: ACHN renal
CAKI-1 renal = system: CAKI-1 renal
A498 renal = system: A498 renal
MOLT-4 leukemia = system: MOLT-4 leukemia
SR leukemia = system: SR leukemia
RPMI-8226 leukemia = system: RPMI-8226 leukemia
OVCAR-8 ovarian = system: OVCAR-8 ovarian
OVCAR-5 ovarian = system: OVCAR-5 ovarian
OVCAR-4 ovarian = system: OVCAR-4 ovarian
SK-OV-3 ovarian = system: SK-OV-3 ovarian
IGROV1 ovarian = system: IGROV1 ovarian
OVCAR-3 ovarian = system: OVCAR-3 ovarian
NCI/ADR-RES ovarian = system: NCI/ADR-RES ovarian
TK-10 renal = system: TK-10 renal
CCRF-CEM leukemia = system: CCRF-CEM leukemia
HS 578T breast = system: HS 578T breast

Measured: growth

Nc1c(C(=O)c2ccc(F)cc2)sc2nc3c(cc12)CCCC3
inactive: SK-MEL-2 melanoma 67.7% | SN12C renal 82.5% | UO-31 renal 75.3% | ACHN renal 96.6% | CAKI-1 renal 84.6% | A498 renal 56.2% | MOLT-4 leukemia 66.6% | SR leukemia 46.3% | RPMI-8226 leukemia 77.6% | OVCAR-8 ovarian 78.5% | OVCAR-5 ovarian 97% | OVCAR-4 ovarian 83.9% | SK-OV-3 ovarian 73.1% | IGROV1 ovarian 77.1% | OVCAR-3 ovarian 87.6% | NCI/ADR-RES ovarian 44.8%

Cc1ccc2c(c1)C(=O)C(c1c(-c3[nH]c(=O)c4ccc(C)cc4c3O)c(O)c3ccccc3c1O)=NC2=O
inactive: SK-MEL-2 melanoma 11.8% | TK-10 renal 46.9% | CCRF-CEM leukemia 16.6% | SR leukemia 23.1% | RPMI-8226 leukemia 32.8% | OVCAR-8 ovarian 14.4% | OVCAR-5 ovarian 66.4% | OVCAR-4 ovarian 25.2% | SK-OV-3 ovarian 44% | HS 578T breast 32.4% | NCI/ADR-RES ovarian 14.9%
active: SN12C renal -4.86% | UO-31 renal -11% | ACHN renal 6.58% | MOLT-4 leukemia -13.3% | OVCAR-3 ovarian -38.7%

COc1ccc(-c2cn[nH]c2-c2cc(OC)c3c(c2)OCO3)cc1
inactive: SN12C renal 34% | UO-31 renal 27.8% | ACHN renal 39.5% | CAKI-1 renal 24.9% | OVCAR-8 ovarian 11.7% | OVCAR-5 ovarian 46.1% | OVCAR-4 ovarian 51%
active: SK-MEL-2 melanoma -9.32% | A498 renal -18.8% | CCRF-CEM leukemia 2.12% | MOLT-4 leukemia 3.98% | SR leukemia 5.61% | RPMI-8226 leukemia -1.3% | SK-OV-3 ovarian -1.1% | IGROV1 ovarian -17.2% | OVCAR-3 ovarian -12.3%

COc1ccc(Cn2c(SC)nc(=O)n(Cc3ccc(Cl)cc3)c2=O)cc1
inactive: SK-MEL-2 melanoma 102% | SN12C renal 93.5% | UO-31 renal 68.3% | ACHN renal 96.3% | CAKI-1 renal 70.5% | A498 renal 88.9% | CCRF-CEM leukemia 97.7% | MOLT-4 leukemia 95% | SR leukemia 84.4% | RPMI-8226 leukemia 92.8% | OVCAR-8 ovarian 96% | OVCAR-5 ovarian 92.1% | OVCAR-4 ovarian 98% | SK-OV-3 ovarian 106% | IGROV1 ovarian 102% | OVCAR-3 ovarian 102% | HS 578T breast 94% | NCI/ADR-RES ovarian 95.4%

COc1cccc(/C=C/c2c(C(=O)O)cccc2[N+](=O)[O-])c1OC
inactive: SK-MEL-2 melanoma 102% | SN12C renal 103% | UO-31 renal 87.1% | ACHN renal 100% | CAKI-1 renal 94.2% | A498 renal 88.4% | CCRF-CEM leukemia 101% | MOLT-4 leukemia 96.1% | SR leukemia 103% | RPMI-8226 leukemia 107% | OVCAR-8 ovarian 110% | OVCAR-5 ovarian 103% | OVCAR-4 ovarian 113% | SK-OV-3 ovarian 88.2% | OVCAR-3 ovarian 102% | NCI/ADR-RES ovarian 109%

CC[C@H](C)[C@H]1NC(=O)[C@@H](N[C@](C)(O)[C@@H](N)CC(C)C)[C@@H](C)OC(=O)[C@H](Cc2ccc(OC)cc2)N(C)C(=O)[C@@H]2CCCN2C(=O)[C@H](CC(C)C)NC(=O)[C@@H](C)C(=O)[C@H](C(C)C)OC(=O)C[C@@H]1O
inactive: NCI/ADR-RES ovarian 37.4%
active: SK-MEL-2 melanoma -55.8% | SN12C renal -8.75% | UO-31 renal -19.9% | TK-10 renal -15% | ACHN renal -10.9% | A498 renal -28.9% | CCRF-CEM leukemia -19% | MOLT-4 leukemia -24.8% | RPMI-8226 leukemia -33% | OVCAR-8 ovarian -13.6% | OVCAR-5 ovarian -14.9% | OVCAR-4 ovarian -6.08% | SK-OV-3 ovarian -13% | IGROV1 ovarian -13.4% | OVCAR-3 ovarian -20.8% | HS 578T breast -4.99%

COc1ccc(OC)c(C(=O)c2oc3ccc(Br)cc3c2N)c1
active: SK-MEL-2 melanoma -9.79% | CAKI-1 renal 0.0162% | A498 renal -13.8% | CCRF-CEM leukemia 4.72% | RPMI-8226 leukemia -16.5% | SK-OV-3 ovarian -6.27% | OVCAR-3 ovarian 3.65%
inactive: SN12C renal 39.4% | UO-31 renal 27.5% | ACHN renal 50.7% | MOLT-4 leukemia 19.4% | OVCAR-8 ovarian 16.6% | OVCAR-5 ovarian 45.5% | OVCAR-4 ovarian 49.4% | IGROV1 ovarian 41.2% | NCI/ADR-RES ovarian 15.1%

CC(C)C[C@H](NC(=O)Cn1ccc(NCc2ccccc2)cc1=O)B(O)O
active: SK-MEL-2 melanoma -6.74% | UO-31 renal -40.5% | TK-10 renal -10.7% | ACHN renal 9.74% | A498 renal -20.9% | CCRF-CEM leukemia 2.78% | MOLT-4 leukemia -10.3% | SR leukemia 5.45% | RPMI-8226 leukemia -13.9% | OVCAR-3 ovarian -54.5% | HS 578T breast 8.69%
inactive: SN12C renal 31.2% | OVCAR-8 ovarian 51.3% | OVCAR-5 ovarian 38.9% | IGROV1 ovarian 41.1% | NCI/ADR-RES ovarian 80.7%

CC(C)(C)c1ccc(S(=O)(=O)Oc2ccc3c4c(c(=O)oc3c2)CCCCC4)cc1
inactive: SK-MEL-2 melanoma 45% | SN12C renal 63.3% | UO-31 renal 43.4% | TK-10 renal 87.1% | ACHN renal 30.3% | CCRF-CEM leukemia 58.6% | MOLT-4 leukemia 54.7% | SR leukemia 31.4% | RPMI-8226 leukemia 40.4% | OVCAR-8 ovarian 77.2% | OVCAR-5 ovarian 70% | SK-OV-3 ovarian 71.4% | IGROV1 ovarian 68.6% | OVCAR-3 ovarian 52.7% | HS 578T breast 40% | NCI/ADR-RES ovarian 20.1%
active: A498 renal -0.52%

CC(=O)Nc1nc(C(=O)N2N=C(C)/C(=C/c3ccc(Cl)cc3)C2=O)cs1
inactive: SK-MEL-2 melanoma 90.5% | SN12C renal 105% | UO-31 renal 82.4% | TK-10 renal 123% | ACHN renal 108% | CCRF-CEM leukemia 99.6% | MOLT-4 leukemia 91.7% | SR leukemia 88.1% | RPMI-8226 leukemia 103% | OVCAR-8 ovarian 103% | OVCAR-5 ovarian 110% | OVCAR-4 ovarian 112% | SK-OV-3 ovarian 108% | IGROV1 ovarian 108% | HS 578T breast 114% | NCI/ADR-RES ovarian 109%

Nc1c(C(=O)Nc2cccc(C(F)(F)F)c2)sc2nc3c(cc12)CCCCC3
active: SN12C renal 2.78% | UO-31 renal -39.8% | TK-10 renal -16.2% | ACHN renal -67.4% | A498 renal -21.8% | SK-OV-3 ovarian -21.4% | IGROV1 ovarian -17.4% | OVCAR-3 ovarian 3.45%
inactive: SK-MEL-2 melanoma 39.4% | CCRF-CEM leukemia 61.9% | MOLT-4 leukemia 83% | SR leukemia 33.3% | OVCAR-8 ovarian 21.3% | OVCAR-5 ovarian 35.5% | NCI/ADR-RES ovarian 17.1%

COc1ccc(C(=O)c2cc(OC)c(OC)c(OC)c2)cc1/C=C/C(=O)c1ccc2c(c1)OCO2
inactive: SK-MEL-2 melanoma 22.2% | SN12C renal 23.8% | TK-10 renal 44.6% | A498 renal 71.9% | OVCAR-8 ovarian 19.4% | SK-OV-3 ovarian 36.6% | IGROV1 ovarian 16.9% | HS 578T breast 54%
active: UO-31 renal -9.84% | ACHN renal -76.4% | MOLT-4 leukemia 2.27% | SR leukemia -10.3% | RPMI-8226 leukemia -3.8% | OVCAR-5 ovarian -16.7% | OVCAR-3 ovarian 1.03% | NCI/ADR-RES ovarian 5.77%

O=C(O)c1cccc([N+](=O)[O-])c1/C=C/c1ccccc1
inactive: SK-MEL-2 melanoma 106% | SN12C renal 98.7% | UO-31 renal 92.9% | ACHN renal 110% | CAKI-1 renal 93.4% | A498 renal 89.1% | CCRF-CEM leukemia 103% | MOLT-4 leukemia 97.7% | SR leukemia 85.2% | RPMI-8226 leukemia 105% | OVCAR-8 ovarian 115% | OVCAR-5 ovarian 108% | OVCAR-4 ovarian 83.2% | SK-OV-3 ovarian 94.6% | IGROV1 ovarian 94.8% | OVCAR-3 ovarian 103% | NCI/ADR-RES ovarian 103%

COc1ccc(Cn2cc(COc3cc(/C=C/C(=O)c4cc(OC)c(OC)c(OC)c4)ccc3OC)nn2)cc1
active: CCRF-CEM leukemia 2.56% | SR leukemia 5.65% | RPMI-8226 leukemia -2.32%
inactive: SK-MEL-2 melanoma 87.1% | SN12C renal 51% | UO-31 renal 37.8% | ACHN renal 64.6% | CAKI-1 renal 17.5% | A498 renal 81.4% | MOLT-4 leukemia 82.3% | OVCAR-8 ovarian 46.6% | OVCAR-5 ovarian 81.3% | OVCAR-4 ovarian 51% | SK-OV-3 ovarian 72% | IGROV1 ovarian 88.8% | OVCAR-3 ovarian 54.3% | HS 578T breast 83.3% | NCI/ADR-RES ovarian 46.2%

COc1ccccc1CNCCCN1C(=O)c2ccc3c4c(ccc(c24)C1=O)C(=O)N(CCCNCCCCNCCCCN)C3=O
inactive: ACHN renal 17.2% | CAKI-1 renal 64% | CCRF-CEM leukemia 13.8% | MOLT-4 leukemia 11.3% | RPMI-8226 leukemia 17.3% | OVCAR-5 ovarian 24.5% | SK-OV-3 ovarian 28% | NCI/ADR-RES ovarian 62.2%
active: SK-MEL-2 melanoma -55.8% | SN12C renal 6.05% | UO-31 renal 8.57% | A498 renal 9.03% | SR leukemia 2.93% | OVCAR-8 ovarian -18.2% | IGROV1 ovarian -57.8% | OVCAR-3 ovarian 1.36%

CC(C)C[C@H](NC(=O)[C@H](Cc1ccccc1)n1ccc(N2CCCCC2)cc1=O)B(O)O
active: SK-MEL-2 melanoma 2.84% | UO-31 renal -37.2% | A498 renal -24.6% | MOLT-4 leukemia -2.84% | RPMI-8226 leukemia -10.5% | OVCAR-3 ovarian -29.3%
inactive: SN12C renal 26.7% | TK-10 renal 16.9% | ACHN renal 16.1% | OVCAR-8 ovarian 31.8% | OVCAR-5 ovarian 39.3% | OVCAR-4 ovarian 39.3% | SK-OV-3 ovarian 53.9% | IGROV1 ovarian 46.2% | HS 578T breast 22% | NCI/ADR-RES ovarian 90.3%

C[C@]12CC[C@@H]3c4cc(O)c(O)cc4CC[C@H]3[C@@H]1CC[C@@H]2O
active: SK-MEL-2 melanoma -16.8% | SR leukemia 9.22%
inactive: SN12C renal 50.7% | UO-31 renal 41.4% | TK-10 renal 87.5% | ACHN renal 42.9% | A498 renal 100% | MOLT-4 leukemia 29.1% | RPMI-8226 leukemia 30.9% | OVCAR-8 ovarian 51.6% | OVCAR-5 ovarian 98% | OVCAR-4 ovarian 49.7% | SK-OV-3 ovarian 29.5% | IGROV1 ovarian 60.2% | OVCAR-3 ovarian 11.5% | NCI/ADR-RES ovarian 28.5%

CC(C)[C@H](CO)Nc1nc(Nc2ccc(C(=O)NCCNS(=O)(=O)c3cccc4c(N(C)C)cccc34)c(Cl)c2)c2ncn(C(C)C)c2n1
inactive: SN12C renal 12.1% | UO-31 renal 77.2% | ACHN renal 43.4% | CAKI-1 renal 48.6% | OVCAR-5 ovarian 49.4% | OVCAR-4 ovarian 41.8% | SK-OV-3 ovarian 72.8% | OVCAR-3 ovarian 20.2% | NCI/ADR-RES ovarian 94.5%
active: SK-MEL-2 melanoma -16.1% | A498 renal -9.15% | CCRF-CEM leukemia -1.68% | MOLT-4 leukemia -12.1% | RPMI-8226 leukemia -41.9% | OVCAR-8 ovarian 9.87% | IGROV1 ovarian -13.7%
